# From PubChem BioAssay (NCATS)
# Values joined by “and” are separate entries in the source; they are usually repeats but may differ in a detail not shown here. Equal entries are not always repeated. Results filed as inconclusive are left out. Values without a mark were called inactive. Active and inactive are the calls of the source. The call rests on the fitted dose curve; in most records, active means well fitted inhibition curve with a large enough effect; inconclusive means small, poorly fitted or top-dose-only effect; inactive means flat fitted curve, though single readings scatter.
# Assays:
# [1] = Drug repurposing screens with cells derived from glioblastoma tumor samples (AID 1345199); conditions: GBM patient neurospheres viability, ATP luminescence, 48 h; further: nearly all actives have a fitted effect of over 40% in size
# How it was run: (§1)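 Four patient lines of CD133+ GBM neurospheres were screened at several concentrations; hits were retested in those lines plus three slower-growing GBM lines, using 48-hour treatment and ATP-based viability.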
# astro = control astrocytes; assay: as above; conditions: viability, ATP luminescence, 48 h; series mostly up to 45.9 µM
# How it was run: as §1
# [2] = at 45.9 µM (top of the series), tumour line B
# [3] = at 45.9 µM (top of the series), tumour line D
# [4] = at 46 µM (top of the series), tumour line A
# [5] = at 46.1 µM (top of the series), tumour line C
# [6] = at 20 µM (top of the series), tumour line C
# [7] = at 21.2 µM (top of the series), tumour line B
# [8] = at 21.2 µM (top of the series), tumour line D
# [9] = at 21.3 µM (top of the series), tumour line A
# On the % scale 0 is the no-effect control and ±100 the full control effect; potency means the concentration at half of the fitted maximal effect.
compound,measurement,setting,value
CCCCCCCCCCCCOCCCN,"activity, negative = cell killing",[1]; [2],-9.11%
same,"activity, negative = cell killing",[1]; [3],2.93%
same,"activity, negative = cell killing",[1]; [4],-39.4%
same,"activity, negative = cell killing",[1]; [5],-14.6%
same,Potency,astro,inactive
CC(C)C[C@H](NC(=O)[C@@H](COC(C)(C)C)NC(=O)[C@H](Cc1ccc(O)cc1)NC(=O)[C@H](CO)NC(=O)[C@H](Cc1c[nH]c2ccccc12)NC(=O)[C@H](Cc1cnc[nH]1)NC(=O)[C@@H]1CCC(=O)N1)C(=O)N[C@@H](CCCN=C(N)N)C(=O)N1CCC[C@H]1C(=O)NNC(N)=O,"activity, negative = cell killing",[1]; [2],-16.4% and -7.35%
same,"activity, negative = cell killing",[1]; [3],-27.1% and -14%
same,"activity, negative = cell killing",[1]; [4],-28.3% and -17.4%
same,"activity, negative = cell killing",[1]; [5],-8.14% and 8.02%
same,Potency,astro,inactive
C=N[C@@H](C(=O)N[C@@H]1C(=O)N2[C@@H]1SC(C)(C)[C@@H]2C(=O)O)c1ccccc1,"activity, negative = cell killing",[1]; [2],-11%
same,"activity, negative = cell killing",[1]; [3],-11.4%
same,"activity, negative = cell killing",[1]; [4],-8.19%
same,"activity, negative = cell killing",[1]; [5],-15.6%
same,Potency,astro,inactive
C[C@@](Cc1ccc(O)c(O)c1)(NN)C(=O)O,"activity, negative = cell killing",[1]; [2],-16.8%
same,"activity, negative = cell killing",[1]; [3],-8.91%
same,"activity, negative = cell killing",[1]; [4],-39.3%
same,"activity, negative = cell killing",[1]; [5],-14.3%
same,Potency,astro,inactive
C=CC(=O)O,"activity, negative = cell killing",[1]; [2],-8.62%
same,"activity, negative = cell killing",[1]; [3],-6.79%
same,"activity, negative = cell killing",[1]; [4],-25.8%
same,"activity, negative = cell killing",[1]; [5],-0.506%
same,Potency,astro,inactive
CC(=O)Nc1c(I)c(C(=O)N[C@H]2C(O)O[C@H](CO)[C@@H](O)[C@@H]2O)c(I)c(N(C)C(C)=O)c1I (stereo not given in full),"activity, negative = cell killing",[1]; [6],-5.11%
same,"activity, negative = cell killing",[1]; [7],-5.7%
same,"activity, negative = cell killing",[1]; [8],-16.2%
same,"activity, negative = cell killing",[1]; [9],-16.4%
same,Potency,astro,inactive
CN[C@@H]1[C@H](O[C@H]2[C@H](O[C@H]3[C@H](O)[C@@H](O)[C@H](N=C(N)N)[C@@H](O)[C@@H]3N=C(N)N)O[C@@H](C)[C@]2(O)C=O)O[C@@H](CO)[C@H](O)[C@H]1O,"activity, negative = cell killing",[1]; [2],1.28%
same,"activity, negative = cell killing",[1]; [3],-18.9%
same,"activity, negative = cell killing",[1]; [4],-12%
same,"activity, negative = cell killing",[1]; [5],-1.08%
same,Potency,astro,inactive
C[C@H](N)C(=O)N[C@@H](C)P(=O)(O)O,"activity, negative = cell killing",[1]; [2],-6.14%
same,"activity, negative = cell killing",[1]; [3],-11.2%
same,"activity, negative = cell killing",[1]; [4],-15.6%
same,"activity, negative = cell killing",[1]; [5],-19.1%
same,Potency,astro,inactive
c1ccc2cc(C3=NCCN3)ccc2c1,"activity, negative = cell killing",[1]; [2],-16.9%
same,"activity, negative = cell killing",[1]; [3],-20.8%
same,"activity, negative = cell killing",[1]; [5],-24%
same,Potency,[1]; tumour line A,11.2 µM (active)
same,Potency,astro,inactive
CC(=O)OCC1=C(C(=O)O)N2C(=O)[C@@H](NC(=O)Cc3ccccc3)[C@H]2SC1,"activity, negative = cell killing",[1]; [2],-6.43%
same,"activity, negative = cell killing",[1]; [3],-15.2%
same,"activity, negative = cell killing",[1]; [4],-28.6%
same,"activity, negative = cell killing",[1]; [5],-24%
same,Potency,astro,inactive
O=C(O)c1cc(O)c2c(c1)[C@H]([C@H]1c3cc(C(=O)O)cc(O)c3C(=O)c3c(O[C@@H]4O[C@H](CO)[C@@H](O)[C@H](O)[C@H]4O)cccc31)c1cccc(O[C@@H]3O[C@H](CO)[C@@H](O)[C@H](O)[C@H]3O)c1C2=O,"activity, negative = cell killing",[1]; [2],-24.5%
same,"activity, negative = cell killing",[1]; [3],-3.04%
same,"activity, negative = cell killing",[1]; [4],-24%
same,"activity, negative = cell killing",[1]; [5],-0.084%
same,Potency,astro,inactive
NCC[C@H](O)C(=O)N[C@@H]1C[C@H](N)[C@@H](O[C@H]2O[C@H](CN)CC[C@H]2N)[C@H](O)[C@H]1O[C@H]1O[C@H](CO)[C@@H](O)[C@H](N)[C@H]1O,"activity, negative = cell killing",[1]; [2],-11.6%
same,"activity, negative = cell killing",[1]; [3],-8.34%
same,"activity, negative = cell killing",[1]; [4],-19.6%
same,"activity, negative = cell killing",[1]; [5],-19.9%
same,Potency,astro,inactive
O=P(O)(O)OC[C@H]1O[C@](O)(COP(=O)(O)O)[C@@H](O)[C@@H]1O,"activity, negative = cell killing",[1]; [2],-4.16%
same,"activity, negative = cell killing",[1]; [3],-21.7%
same,"activity, negative = cell killing",[1]; [4],-47.3%
same,"activity, negative = cell killing",[1]; [5],-3.41%
same,Potency,astro,inactive
CCCc1ccc(C(=O)O)cc1,"activity, negative = cell killing",[1]; [2],-12.5%
same,"activity, negative = cell killing",[1]; [3],-19.9%
same,"activity, negative = cell killing",[1]; [4],-22.4%
same,"activity, negative = cell killing",[1]; [5],3.37%
same,Potency,astro,inactive
N[C@H](CC(=O)O)C(=O)O,"activity, negative = cell killing",[1]; [2],13.2%
same,"activity, negative = cell killing",[1]; [3],11.3%
same,"activity, negative = cell killing",[1]; [4],11.8%
same,"activity, negative = cell killing",[1]; [5],-1.3%
same,Potency,astro,inactive
FC(F)OC(Cl)C(F)(F)F (stereo not given),"activity, negative = cell killing",[1]; [2],-4.99%
same,"activity, negative = cell killing",[1]; [3],-20.2%
same,"activity, negative = cell killing",[1]; [4],-34.3%
same,"activity, negative = cell killing",[1]; [5],-9.7%
same,Potency,astro,inactive
CC(O)[C@@H]1NC(=O)[C@H](Cc2ccccc2)NC(=O)[C@H](C(C)O)NC(=O)[C@H](CCCCN)NC(=O)[C@H](Cc2c[nH]c3ccccc23)NC(=O)[C@H](Cc2ccccc2)NC(=O)[C@H](Cc2ccccc2)NC(=O)[C@H](CC(N)=O)NC(=O)[C@H](CCCCN)NC(=O)[C@@H](NC(=O)CNC(=O)[C@H](C)N)CSSC[C@@H](C(=O)O)NC(=O)[C@H](CO)NC1=O (stereo not given in full),"activity, negative = cell killing",[1]; [2],-13.9%
same,"activity, negative = cell killing",[1]; [3],-20.3%
same,"activity, negative = cell killing",[1]; [4],-21.3%
same,"activity, negative = cell killing",[1]; [5],-3.11%
same,Potency,astro,inactive
CN1C(=O)OC(C)(C)C1=O,"activity, negative = cell killing",[1]; [6],-9%
same,"activity, negative = cell killing",[1]; [7],0.292%
same,"activity, negative = cell killing",[1]; [8],-3.8%
same,"activity, negative = cell killing",[1]; [9],-18.7%
same,Potency,astro,inactive
CNC(=O)c1c(I)c(C(=O)NCC(=O)Nc2c(I)c(C(=O)O)c(I)c(C(=O)NCCO)c2I)c(I)c(N(C)C(C)=O)c1I,"activity, negative = cell killing",[1]; [2],-2.37%
same,"activity, negative = cell killing",[1]; [3],-21.2%
same,"activity, negative = cell killing",[1]; [4],-7.61%
same,"activity, negative = cell killing",[1]; [5],3.32%
same,Potency,astro,inactive
O=C1NCCN1c1ncc([N+](=O)[O-])s1,"activity, negative = cell killing",[1]; [6],-26.4%
same,"activity, negative = cell killing",[1]; [7],-0.147%
same,"activity, negative = cell killing",[1]; [8],-24%
same,"activity, negative = cell killing",[1]; [9],-10.3%
same,Potency,astro,inactive
CC(C)N1CCN(c2ccc(OC[C@H]3CO[C@](Cn4cncn4)(c4ccc(Cl)cc4Cl)O3)cc2)CC1,"activity, negative = cell killing",[1]; [6],-6.28%
same,Potency,[1]; tumour line A,2.51 µM (active)
same,Potency,[1]; tumour line B,14.1 µM (active)
same,Potency,[1]; tumour line D,10 µM (active)
same,Potency,astro,inactive
CC1(C)[C@@H]2CC[C@@]1(C)[C@H](OC(=O)CSC#N)C2,"activity, negative = cell killing",[1]; [2],-7.75%
same,"activity, negative = cell killing",[1]; [3],-12%
same,"activity, negative = cell killing",[1]; [5],23.1%
same,Potency,[1]; tumour line A,35.5 µM (active)
same,Potency,astro,inactive
